# A selection: hits, their analogues and other compounds. The true share with any hit is near 10%.
# Sfp PPTase inh = inhibitors of Bacillus subtilis Sfp phosphopantetheinyl transferase. Potency, µM, for inactives: largest response in the series, negative = inhibition, actives largely listed as inhibitors. 310,000 compounds, 3.5% hits. Biochemical Sfp PPTase activity, qHTS. Q9F4F7;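 also: the enzyme is Sfp with the accession as filed and its product quenches rhodamine fluorescence; potency is read from the fitted curve at half-maximal effect; 0% = enzyme reaction without inhibitor and -100% = no enzyme wells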
#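 Fluorescence-quenching assay: 15 nM Sfp-PPTase preincubated 15 min at room temperature with compound, then 5 uM rhodamine-CoA and 12.5 uM BHQ-2-labelled YbbR peptide added. Fluorescence (ex 525/em 598 nm) read at start and after 30 min; difference gives rate.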
# MmCpn inh = M. maripaludis TRiC chaperonin inhibition; purified Mm-Cpn ATPase, ADP Transcreener TR-FRET; Potency, µM (doses to about 76.9 µM), for the others: at the highest dose activity, negative = inhibition, usual class: inhibitors; 330,000 compounds, 0.031% hits; also: potency is read from the fitted curve at half-maximal effect; nearly all actives have a fitted effect of over 80% in size
#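 Quantitative HTS used 25 nM Mm-CPN and 10 uM ATP in magnesium/KCl Tris buffer, pH 7.4, with 1 mM DTT. Hydrolysis ran 30 min at 37°C; ADP was read by HTRF.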
# PLK1 PBD block = blocks phosphopeptide binding to human PLK1 polo-box domain. P53350. Plk1 PBD binding of FITC phosphopeptide, fluorescence polarization. Potency, µM, for inactives: max response, negative = inhibition, hits mostly inhibitors. 360,000 compounds, 2.8% hits. AID 720504; also: potency is read from the fitted curve at half-maximal effect; series mostly up to about 57 µM; nearly all actives have a fitted effect of over 65% in size
# VDR inh = inhibitors of human vitamin D receptor; P11473; VDR-SRC2-3 peptide fluorescence polarization, 2 h; Potency, µM, for the others: max response, negative = inhibition, most hits filed as inhibitors; 400,000 compounds, 0.93% hits; AID 504847; also: potency is read from the fitted curve at half-maximal effect
# Target sequence (P11473 whole entry, looked up): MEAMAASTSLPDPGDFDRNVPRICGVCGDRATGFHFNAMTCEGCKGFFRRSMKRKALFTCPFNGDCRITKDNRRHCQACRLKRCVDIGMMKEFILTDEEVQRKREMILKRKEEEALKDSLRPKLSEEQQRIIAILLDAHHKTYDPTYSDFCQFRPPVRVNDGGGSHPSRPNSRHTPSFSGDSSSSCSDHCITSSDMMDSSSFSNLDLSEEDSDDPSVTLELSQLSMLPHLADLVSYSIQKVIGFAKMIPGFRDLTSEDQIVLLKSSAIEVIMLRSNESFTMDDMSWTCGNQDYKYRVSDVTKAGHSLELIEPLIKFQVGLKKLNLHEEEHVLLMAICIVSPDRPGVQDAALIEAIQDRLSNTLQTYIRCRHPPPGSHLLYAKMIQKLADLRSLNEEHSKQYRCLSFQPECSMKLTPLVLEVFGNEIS
#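 Reagent solutions, kept cold and dark, are dispensed first; compounds are then pinned in at 23 nl, plates briefly spun, and incubated 2 h at ambient temperature. Inhibition of VDR–SRC2-3 peptide binding is read by fluorescence polarization.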
# G9a block = G9a (human) methyltransferase inhibition. Q96KQ7. G9a H3K9 monomethylation, AlphaScreen, 2 h. Potency, µM (doses to about 102 µM), without a hit: top-dose activity, negative = inhibition, actives largely listed as inhibitors. 350,000 compounds, 8.8% hits. AID 504332; also: potency is read from the fitted curve at half-maximal effect; nearly all actives have a fitted effect of over 75% in size
# Target sequence (Q96KQ7 913-1193 limits assumed): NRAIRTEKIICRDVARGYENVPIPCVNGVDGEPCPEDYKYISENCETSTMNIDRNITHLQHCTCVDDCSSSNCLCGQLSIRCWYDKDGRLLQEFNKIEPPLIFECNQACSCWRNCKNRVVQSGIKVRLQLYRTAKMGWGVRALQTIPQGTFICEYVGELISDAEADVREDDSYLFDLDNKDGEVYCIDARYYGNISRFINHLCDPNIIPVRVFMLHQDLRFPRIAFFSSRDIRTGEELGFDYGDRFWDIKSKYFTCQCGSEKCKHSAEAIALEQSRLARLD
#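 Compounds were preincubated with 20 nM G9a for 15 min, after which biotinylated H3K9 peptide (500 nM) and SAM (20 uM) started a 2 h room-temperature reaction. Monomethylated product was quantified by antibody-based AlphaScreen chemiluminescence.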
# CCT chaperon mod = modulators of cytosolic chaperonin (CCT/TRiC) activity. purified chaperonin ATPase assay, HTRF ADP detection, 30 min. activity change, % (test concentration not listed), hits read low. 360,000 compounds, 0.3% hits. AID 651819; in the data active = activity change below about -30%
#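 ATPase activity: ADP formed was measured by HTRF Transcreener (665/615 nm ratio) after 30 min at 37 deg C with 10 uM ATP. Compounds screened at one 76 uM concentration against 40 or 20 nM TRiC in Tris pH 7.4/KCl/MgCl2/DTT buffer.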
# Numbers without * were called inactive; ? = inconclusive; . = no result given; [ ] = dose if it differs, or a comment. Unless noted, calls follow the shape of the dose curve; as a rule, active = well fitted curve in the direction sought with a large enough effect; inconclusive = small, poorly fitted or top-dose-only effect, or another doubt; inactive = no such curve, though single readings can be large; an effect the other way counts as inactive or inconclusive. Unless noted, % is scaled to controls: 0 for no effect and ±100 for the full control effect.
SMILES,Sfp PPTase inh,MmCpn inh,PLK1 PBD block,VDR inh,G9a block,CCT chaperon mod
O=[N+]([O-])c1ccc(C(=S)N2CCN(Cc3ccccc3)CC2)cc1,-17.4%,0.7%,-12.3%,-1.0%,?,-2.2
CCCc1cc(=O)[nH]c(SCC(=O)CSc2nc(CCC)cc(=O)[nH]2)n1,56.2µM*,0.4%,-15.9%,?,56.2µM*,2.6
C/C(=C/c1oc2ccc(O)cc2c1[N+](=O)[O-])N(C)C,70.8µM*,-0.3%,-7.4%,1.0%,79.4µM*,0.0
O=C(Nc1ccccc1N1CCCCC1)c1ncoc1-c1cccc(F)c1,-6.5%,-4.8%,-7.4%,-15.1%,77.9%[59 µM],-5.6
COc1ccc(CCN(C)Cc2ccc(OC)c(OCc3ccccc3)c2)cc1OC,-14.4%,-1.2%,1.4%,8.6%,?,-3.2
CCc1ccc(C(=O)c2cn(CC(=O)NCc3ccc(C)cc3)c3nc(C)ccc3c2=O)cc1,.,.,.,1.6%,3.2%[59 µM],.
COc1cc(C2SCCS2)cc(Br)c1Oc1ncccc1[N+](=O)[O-],10.0%,-8.5%,-2.0%,2.3%,10µM*,-3.3
CCOC(=O)N1CCN(/[N+]([O-])=N/Oc2ccc([N+](=O)[O-])cc2[N+](=O)[O-])CC1,-28.2%,.,.,44.7µM*,17.8µM*,.
O=C(CSc1nnc(C2COc3ccccc3O2)o1)N1CCCC1 (stereo not given),?,-9.0%,21.2µM*,?,8.91µM*,-2.5
C/C(=N\NC(=O)c1ccccc1F)c1ccc2c(c1)Nc1ccccc1S2,-15.2%,-3.8%,13.2%,-3.7%,?,-7.7
CCOc1ccc(OCCCCn2ccnc2)cc1,-22.8%,-2.1%,29.3%,-1.7%,?,1.6
O=C(NCc1cccnc1)C1CC(c2ccccc2O)=NO1 (stereo not given),-29.4%,1.1%,-8.3%,-0.6%,25.1µM*,-3.2
Cc1ccc(N=C/C(C(=O)C(F)(F)F)=C(\O)c2ccco2)cc1Cl,-11.6%,1.6%,-7.8%,-34.3%,44.7µM*,-1.8
CCc1ccc(/C=N/n2c(COc3ccccc3)n[nH]c2=S)cc1,-29.9%,2.0%,?,0.7%,20µM*,-1.8
O=C(Nc1ccc(OC(F)F)cc1)c1cc(S(=O)(=O)N2CCCCC2)ccc1N1CCOCC1,.,-3.6%,2.5%,-12.1%,15.8µM*,0.2
N#Cc1cccc(-c2nc(N3CCNCC3)c3ccccc3n2)c1,7.8%,.,.,0.0%,.,.
COc1ccc(NC(=O)c2oc3ccc(S(=O)(=O)N4CCCCC4)cc3c2C)cc1Cl,.,.,.,15.9%,-5.5%[59 µM],.
COc1ccc(C)cc1S(=O)(=O)NCC(c1ccc(N(C)C)cc1)N1CCc2ccccc21 (stereo not given),.,.,.,-6.9%,10µM*,.
COC(=O)c1ccc(OC(=O)C2CSC3(C)CCC(=O)N23)cc1 (stereo not given),.,-0.9%,-4.7%,-13.9%,56.2µM*,0.2
Cc1ccc(/C=N/NC(=O)c2cccnc2)o1,-1.5%,-2.0%,-5.3%,21.1%,-3.6%,2.4
O=C1c2ccccc2C(=O)C1c1ccc(Br)cc1,10.3%,-3.5%,-13.1%,14.1%,?,-2.2
O=C(CSc1nnnn1-c1ccccc1)N1CCc2ccccc21,6.6%,.,-4.1%,-5.6%,12.6µM*,-2.1
Cc1ccc(-n2c(=O)c3c(c4cc(C)ccc4n3C)n(CC(=O)Nc3c(C)cccc3C)c2=O)cc1,.,.,.,1.1%,-14.0%[59 µM],.
COc1ccc(NS(=O)(=O)c2ccc(Br)cc2)cn1,7.7%,0.2%,1.0%,8.5%,6.3%,0.1
Cc1ccc(C2CC(c3cccs3)=NN2C(=O)c2ccco2)o1 (stereo not given),?,-3.4%,-3.2%,0.3%,35.5µM*,-1.9
SMILES,Sfp PPTase inh,MmCpn inh,PLK1 PBD block,VDR inh,G9a block,CCT chaperon mod
Cc1ccc(S(=O)(=O)Nc2ccc3cc([N+](=O)[O-])ccc3c2[N+](=O)[O-])cc1,.,.,23.8µM*,20.4%,.,-2.0
COCCCNC(=O)C(C)n1c2ccccc2c2cnn(C)c(=O)c21 (stereo not given),.,.,.,10.6%,-2.2%[59 µM],.
O=C(O)c1ccc(-n2cc(-c3cc4ccccc4oc3=O)[nH]c2=S)cc1,3.16µM*,0.4%,?,-14.1%,72.9%,3.2
Cc1ccc2nc(-c3ccccn3)[nH]c2c1,-23.5%,0.6%,5.0%,12.0%,?,-1.3
C=CCn1c(CNC(=O)c2ccco2)nnc1SCC(=O)c1ccc(F)cc1,11.8%,-1.7%,-9.4%,-2.3%,?,-1.6
CCCC[n+]1ccn(-c2nc3ccccc3nc2[N-]S(=O)(=O)c2ccccc2)c1,8.4%,-3.0%,-2.9%,19.1%,6.7%,-3.2
CN(NC(=O)/C=C/C(=O)O)c1ncc(C(F)(F)F)cc1Cl,56.2µM*,-0.2%,-12.2%,-29.5%,6.31µM*,-5.9
CCCN(CCC)CCNC(=O)C1CCN(c2nc3ccc(CC)cc3s2)CC1,.,.,.,-2.3%,-29.9%[59 µM],.
COc1cccc(C2C3=C(CCCC3=O)Nc3[nH]n(-c4ccccc4)c(=O)c32)c1 (stereo not given),18.5%,-14.2%,-8.4%,-9.3%,?,-2.0
Cc1ccc(NC(=O)C(Cc2ccccc2)NS(=O)(=O)c2ccc3c(c2)c(=O)n(C)c(=O)n3C)cc1 (stereo not given),.,.,.,0.3%,-19.0%[59 µM],.
NC(=S)C1COc2ccccc2O1 (stereo not given),-14.5%,0.2%,?,3.9%,44.7µM*,1.9
Oc1ccc(O)c(/C(=N/Nc2ccccc2)c2ccccc2)c1,-25.1%,0.4%,.,.,1.26µM*,.
O=C(Nc1sc2c(c1C(=O)c1ccc(Cl)cc1)CCCC2)c1cccnc1,31.6µM*,-6.4%,-5.0%,9.1%,?,-0.4
COC(=O)c1cccc(N2CCCC2=O)c1,-6.2%,0.7%,-10.4%,2.3%,13.2%,3.0
COc1ccc(C(=O)NCC(c2cccnc2)N2CCN(c3ccccc3F)CC2)cc1OC (stereo not given),.,.,.,7.8%,5.3%[59 µM],.
O=C(C1CCN(S(=O)(=O)c2cccc3nsnc23)CC1)N1CC=C(c2ccccc2)CC1,-5.5%,-5.7%,?,-13.7%,-7.0%[0.0925 µM],1.4
CCOC(=O)C1(CCOC)CCN(Cc2cnc(-c3cccc(C)c3)nc2)CC1,1.7%,-0.4%,-8.5%,0.7%,44.7µM*,-0.3
CNC(=S)N/N=C/c1ccco1,56.2µM*,-2.3%,-3.7%,10.9%,11.4%,0.5
COc1ccc(CNCc2cc3c(cc2[N+](=O)[O-])OCO3)cc1,?,-0.6%,-9.4%,-8.1%,10µM*,-1.1
Cc1cccc(NC(=O)CSc2nc3c([nH]c4ccccc43)c(=O)n2-c2ccc(F)cc2)c1C,.,.,.,6.1%,-7.3%[59 µM],.
COC(=O)c1sccc1NC(=O)C1CC=CCC1C(=O)O (stereo not given),13.0%,-11.4%,-4.2%,12.2%,-27.3%[12.7 µM],-0.1
Cc1ccc2nc3c(cc(C#N)c(=O)n3-c3nnc(SCc4ccccc4)s3)c(=O)n2c1,.,.,.,17.5%,-2.2%[59 µM],.
O=C(CSc1nnc(COc2ccc(Cl)cc2)o1)Nc1ccccc1,.,.,.,-6.8%,?,.
Cc1ccc(C(=O)Nc2nc(=O)n(C(=O)c3ccccc3Cl)s2)cc1,-14.4%,-2.9%,?,17.8µM*,?,-0.5

# Screens deposited in PubChem BioAssay by National Center for Advancing Translational Sciences (NCATS).
